Data published in PubChem BioAssay AID1463 (National Center for Advancing Translational Sciences (NCATS), 2008).
About 2,600 (0.93%) of roughly 280,000 compounds were called active. About 8% were inconclusive and are not listed. The call rests on the fitted dose curve; in most records, active means well fitted curve in the direction sought with a large enough effect; inconclusive means small, poorly fitted or top-dose-only effect; inactive means flat fitted curve, though single readings scatter. The sample as a whole holds a higher share of actives than the screen did.

Assay: Counterscreen qHTS for Inhibitors of Tau Fibril Formation, Fluorescence Polarization; further: nearly all actives have a fitted effect of over 55% in size
Details: tau K18 P301L (four-repeat tau fragment) Alexa594 fluorescence, heparin fibrillization; series mostly up to 57.7 µM; activity change, negative = decrease: at the top concentration
From the text: NIH Molecular Libraries Probe Production Network [MLPCN]
NIH Chemical Genomics Center [NCGC]
Assay Provider: Carlo Ballatore, University of Pennsylvania
The microtubule-associated protein tau is an abundant protein in the axons of neurons that stabilizes microtubules. With its ability to modulate microtubule dynamics, tau contributes directly or indirectly, to key structural and regulatory cellular functions. Particularly important is the influence tau exerts on axonal transport, which allows signaling molecules, trophic factors and other essential cellular constituents to travel along the axons. Under pathological conditions, tau becomes sequestered into insoluble aggregates called neurofibrillary tangles. This phenomenon is believed to have pathological consequences by promoting axonal transport deficits that ultimately lead to synaptic dysfunction and neuronal loss. To identify inhibitors of tau aggregation, a heparin-induced tau fibril formation assay was used that employed a recombinantly expressed fragment of tau, K18 (Q242-E372), bearing a P301L mutation (Gustke et al. 1994; Hong et al. 1998). […] Total fluorescence (555 nm excitation and 632 nm emission) was measured to identify fluorescent or absorbent compounds at this wavelength. Such compounds may be artifacts that interfere with the Alexa 594 Tau fluorescence polarization assay.
Gustke, N., B. Trinczek, et al. (1994). "Domains of tau protein and interactions with microtubules." Biochemistry 33(32): 9511-22.
Hong, M., V. Zhukareva, et al. (1998).
Li, W. and V. M. Lee (2006). "Characterization of two VQIXXK motifs for tau fibrillization in vitro." Biochemistry 45(51): 15692-701.
von Bergen, M., S. Barghorn, et al. (2001). "Mutations of tau protein in frontotemporal dementia promote aggregation of paired helical filaments by enhancing local beta-structure." J Biol Chem 276(51): 48165-74.
NCGC Assay Protocol Summary:
For screening, 2 uL/well human K18 P301L (15 uM unlabeled and 0.24 uM Alexa 594-labeled tau final concentrations) in reagent buffer (100 mM sodium acetate pH 7) was dispensed into black solid 1536-well plates (Grenier) using a solenoid-based dispenser. Following transfer of 23 nL compound or DMSO vehicle by a pin tool, 2 uL/well heparin (20 uM final concentration) in reagent buffer was added and the plate centrifuged 15 s at 1000 RPM. Plates were incubated 6 hr at 37 C and then 1 uL/well ThT (30 uM final concentration) was added. After a 1 hr ambient incubation, the plates were read by an Envision (Perkin Elmer) to monitor Alexa 594 FP (555 nm excitation and 632 nm emission).
Keywords: NIH Roadmap, MLPCN, MLI, MLSMR, NCGC, qHTS, tau, tauopathies, Alzheimer's disease, fibril, neurodegeneration, aggregation
On the % scale 0 is the no-effect control and ±100 the full control effect; potency means the concentration at half of the fitted maximal effect; tags describe the fitted curve by direction and shape or compound fluorescence and quenching.

With CCc1ccc(NC(=O)Cn2nc(C)c([N+](=O)[O-])c2C)cc1 as the compound, how does the “activity change, negative = decrease” value read?
The value was -4.39% (inactive).

For O=C(CSc1nc(C2CC2)nc2ccccc12)Nc1ccc2c(c1)OCCO2, which “activity change, negative = decrease” value is on record?
The value was -17% (inactive).

Which “activity change, negative = decrease” value does the source give for COc1cccc(Nc2nc3ccccc3c3nncn23)c1 here?
The value was -28.2% (inactive).

With COc1ccc(CNC(=O)CCCn2nc(C)c([N+](=O)[O-])c2C)cc1 as the compound, how does the “activity change, negative = decrease” value read?
The value was -4.84% (inactive).

For CCOc1ccc(-n2c(C)nc3c(cnn3-c3ccc(C)cc3)c2=O)cc1, which “activity change, negative = decrease” value is on record?
Its value is -2.79% (inactive).

With COc1ccc(/C=N/NC(=O)c2cccc(C(F)(F)F)c2)cc1 as the compound, how does the “activity change, negative = decrease” value read?
The value was -18.3% (inactive).

With CCn1cc2nc(SCc3cccc(F)c3)n(CCc3ccccc3)c(=O)c2n1 as the compound, how does the “activity change, negative = decrease” value read?
Its value is -19.5% (inactive).

With COc1ccc(CCNC(=O)c2ccc(-n3c(C)cc4c3CCCC4)cc2)cc1OC as the compound, how does the “activity change, negative = decrease” value read?
Its value is -19% (inactive).

With COc1ccc(/C=C/c2nc(C#N)c(NCc3ccc(F)cc3)o2)cc1OC as the compound, how does the “activity change, negative = decrease” value read?
Its value is -24.2% (inactive).

For CN1CCN(c2ccc(S(=O)(=O)Nc3ccccc3)cc2[N+](=O)[O-])CC1, which “activity change, negative = decrease” value is on record?
The value was -7.58% (inactive).

Which Potency does the source give for O=C(CSc1nc(-c2cccc(F)c2)[nH]c1-c1ccccc1)Nc1ccc2c(c1)OCO2 here?
Its Potency is 8.91 µM [quencher] (active).

Which Potency does the source give for O=C(CCCN1C(=O)/C(=C/c2ccccc2)SC1=S)Nc1ccc(O)cc1 here?
The Potency was 25.1 µM [quencher] (active).

For N#C/C(=C/c1ccc(N2CCCCC2)o1)C(=O)NCCc1c[nH]c2ccccc12, which Potency is on record?
Its Potency is 15.8 µM [quencher] (active).

With COc1cccc(NC(=S)NCc2ccco2)c1 as the compound, how does the “activity change, negative = decrease” value read?
Its value is 1.26% (inactive).

Which “activity change, negative = decrease” value does the source give for CC(C)Cn1c(C2CC(=O)N(c3ccccc3Cl)C2)nc2ccccc21 (centres undefined) here?
Its value is -3.59% (inactive).

With O=C(NCCc1c[nH]c2ccccc12)C(=O)NCC1CCCO1 (centres undefined) as the compound, how does the “activity change, negative = decrease” value read?
Its value is 0.306% (inactive).

Which Potency does the source give for CCOC(=O)C1=C(C)N=C2c3ccccc3C(=O)C2C1c1ccc(Br)cc1 (centres undefined) here?
Its Potency is 11.2 µM [quencher] (active).

With COc1ccc(NC(=O)C(=O)NCC(=O)Nc2cccc(C(F)(F)F)c2)cc1 as the compound, how does the “activity change, negative = decrease” value read?
The value was 6.59% (inactive).

With COc1cccc(Nc2nnc(SCC(=O)N3CC(C)OC(C)C3)s2)c1 (centres undefined) as the compound, how does the “activity change, negative = decrease” value read?
The value was -7.2% (inactive).

With Cc1ccc(OC(=O)CCC(=O)Nc2ccc(Br)cc2)cc1 as the compound, how does the “activity change, negative = decrease” value read?
Its value is 5.66% (inactive).

For Cc1nc(N2CCC(C)CC2)c2c(C)c(C(=O)Nc3cc(F)ccc3C)sc2n1, which “activity change, negative = decrease” value is on record?
The value was -5.83% (inactive).

With Cn1c(CCN2CCCCCC2)nc2cc(NC(=O)Nc3ccccc3)ccc21 as the compound, how does the Potency read?
The Potency was 15.8 µM [quencher] (active).

With Cc1cc(/C=N/NC(=O)c2cccnc2)c(C)n1CC(C)C as the compound, how does the “activity change, negative = decrease” value read?
The value was -4.42% (inactive).

For Cc1cccc(N2CCN(C(=O)CCSCc3ccccc3F)CC2)c1C, which “activity change, negative = decrease” value is on record?
Its value is -13.6% (inactive).

For O=C(Cn1cc(SCc2ccccc2)c2ccccc21)N1CCCCC1, which “activity change, negative = decrease” value is on record?
The value was -27.8% (inactive).

With CCc1c(C)nc2c(-c3ccccc3)c(C)nn2c1Nc1ccc(NC(C)=O)cc1 as the compound, how does the Potency read?
The Potency was 17.8 µM [quencher] (active).

With Cc1ccc(C)c(N2CCN(C(=O)C3CCC(CNS(=O)(=O)c4cccs4)CC3)CC2)c1 (centres undefined) as the compound, how does the “activity change, negative = decrease” value read?
The value was -20% (inactive).

Which “activity change, negative = decrease” value does the source give for CCSc1nc(-c2ccc(OC)cc2)cc(-c2ccc(OC)cc2)c1C#N here?
The value was -20.3% (inactive).

With COc1ccc(N2CCN(S(=O)(=O)c3ccc(-c4coc(C)n4)cc3)CC2)cc1 as the compound, how does the “activity change, negative = decrease” value read?
The value was -25.9% (inactive).

With CCOc1ccccc1N(C)C(=O)c1cc2c(s1)-c1ccccc1OC2 as the compound, how does the “activity change, negative = decrease” value read?
Its value is -13.1% (inactive).

For CCOC(=O)C1CCN(C(=O)Nc2cccc(OC)c2)CC1, which “activity change, negative = decrease” value is on record?
Its value is -1.62% (inactive).

With Nc1ccc(Nc2ccccc2)cc1 as the compound, how does the Potency read?
The Potency was 14.1 µM [quencher] (active).

Which Potency does the source give for C=C(C)COc1ccc(-c2n[nH]c(C)c2-c2ccccc2)c(O)c1 here?
Its Potency is 15.8 µM [quencher] (active).

For COc1ccc(-n2nc(C(=O)NCCc3ccc(Cl)cc3)c3c4ccccc4n(C)c3c2=O)cc1Cl, which “activity change, negative = decrease” value is on record?
Its value is -6.96% (inactive).

Which “activity change, negative = decrease” value does the source give for COc1ccccc1Nc1ncnc2c1oc1ccccc12 here?
Its value is -17.5% (inactive).

For Cc1cccc(-n2ccnc2SCC(=O)Nc2cc(C(F)(F)F)ccc2Cl)c1, which “activity change, negative = decrease” value is on record?
Its value is -11.6% (inactive).

For COC(=O)c1sccc1S(=O)(=O)N(CC(=O)Nc1ccc(C)c(F)c1)c1ccc(C)c(C)c1, which “activity change, negative = decrease” value is on record?
Its value is -26.5% (inactive).

With COc1cccc(C(=O)N(Cc2cccc(Cl)c2)Cc2ccco2)c1 as the compound, how does the “activity change, negative = decrease” value read?
Its value is -8.6% (inactive).

Which “activity change, negative = decrease” value does the source give for O=C(N/N=C/c1ccccn1)c1cccnc1 here?
The value was -19.2% (inactive).

With COc1cc(OC)c(OC)cc1/C=C/c1nc2cc3ccccc3cc2c(=O)n1-c1ccc(F)c(Cl)c1 as the compound, how does the “activity change, negative = decrease” value read?
The value was -17.3% (inactive).

For CCOC(=O)Cn1c(=O)n(C2CCCCC2)c2nc(-c3cccc(OC)c3)nc(C(N)=O)c21, which “activity change, negative = decrease” value is on record?
The value was -8.8% (inactive).

With CCc1ccccc1NC(=O)N1CCN(C(=O)c2nsc3ccccc23)CC1 as the compound, how does the “activity change, negative = decrease” value read?
Its value is -5.01% (inactive).

Which Potency does the source give for O=[N+]([O-])c1cc(Cl)cc(/C=N/NC(=S)Nc2cc(S(=O)(=O)N3CCOCC3)ccc2Cl)c1O here?
The Potency was 8.91 µM [quencher] (active).

For COc1cccc(CNC(=O)Cc2csc3nc(-c4ccccc4)cn23)c1, which “activity change, negative = decrease” value is on record?
Its value is -4.57% (inactive).

For C[n+]1ccc(/C=C/c2c[nH]c3ccccc23)cc1, which “activity change, negative = decrease” value is on record?
The value was -26.9% (inactive).

For CCc1nnc(NC(=O)C2CCCN2S(=O)(=O)c2ccccc2)s1 (centres undefined), which “activity change, negative = decrease” value is on record?
The value was 1.04% (inactive).

For COc1cccc(C(=O)Nc2ccc3nc4n(c(=O)c3c2)CCCCC4)c1, which “activity change, negative = decrease” value is on record?
The value was -19.2% (inactive).

For CCOc1ccc(-c2nc(N)ncc2-c2ccccc2OC)c(O)c1, which “activity change, negative = decrease” value is on record?
Its value is -28.8% (inactive).

With COC(=O)CCNC(=O)c1ccc2[nH]c(C)c(C)c2c1 as the compound, how does the “activity change, negative = decrease” value read?
Its value is -13.3% (inactive).
